Our source for the AC50 and outcome values is PubChem BioAssay (EPA / NIEHS).

Active and inactive are the calls of the source. Rule for the calls: active = hit-call score of the fitted dose curve at least 0.9, where 1 is the maximum; inactive = score below 0.9.

Holding throughout (details): mRNA level, 48 h; actives raise or lower the signal
Read-out in assay [1]: CYP2C9 (gene 1559)
The assay is described as follows: LTEA_HepaRG_CYP2C9: Life Technologies and Expression Analysis (LTEA) Assay for CYP2C9 using HepaRG (AID 2283484). In short, it runs like this: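 Differentiated human HepaRG cells were exposed 48 h in serum-free induction medium to eight half-log concentrations up to 100 uM in 0.5% DMSO. CYP2C9 mRNA was measured by qRT-PCR, normalized to ACTB, GAPDH and POLR2A, and fitted bidirectionally against DMSO.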

Read-out in assay [2]: CYP2E1 (gene 1571)
The assay can be described thus: LTEA_HepaRG_CYP2E1: Life Technologies and Expression Analysis (LTEA) Assay for CYP2E1 using HepaRG (AID 2283485). In short, it runs like this: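 Human liver line HepaRG, plated 48 h, then serum-free induction medium + chemical x 48 h; 8-pt CRC from 100 uM, half-log, 0.5% DMSO, n=2. Readout: CYP2E1 mRNA qRT-PCR vs ACTB/GAPDH/POLR2A; bidirectional fit vs DMSO.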

Read-out in assay [3]: CYP4A11 (gene 1579)
The assay is described as follows: LTEA_HepaRG_CYP4A11: Life Technologies and Expression Analysis (LTEA) Assay for CYP4A11 using HepaRG (AID 2283486). In short, it runs like this: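 CYP4A11 transcript levels were quantified by TaqMan qRT-PCR after HepaRG human liver cells were treated for 48 hours with test chemicals (top 100 uM, half-log dilutions, 0.5% DMSO). Gain or loss of signal was fitted relative to DMSO.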

Read-out in assay [4]: Cytochrome P450 3A4 (Homo sapiens) (UniProt P08684)
The assay is described as follows: LTEA_HepaRG_CYP3A4: Life Technologies and Expression Analysis (LTEA) Assay for CYP3A4 using HepaRG (AID 2283487). In short, it runs like this:
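In a human hepatic line (HepaRG), duplicate wells were treated 48 h with up to 100 uM chemical in half-log dilutions. Endpoint: CYP3A4 mRNA induction or loss relative to 0.5% DMSO vehicle, by qRT-PCR.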

Read-out in assay [5]: DNA damage-inducible transcript 3 (DDIT3), DDIT3 (gene 1649)
The assay can be described thus: LTEA_HepaRG_DDIT3: Life Technologies and Expression Analysis (LTEA) Assay for DNA damage-inducible transcript 3 (DDIT3) using HepaRG (AID 2283488). Summed up: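 HepaRG plated 48 h, switched to serum-free induction medium, dosed 48 h (100 uM top, half-log, 8 pts, 0.5% DMSO, n=2); RNA isolated; DDIT3 by qRT-PCR; bidirectional curve fit vs DMSO.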

Read-out in assay [6]: Pro-epidermal growth factor (Homo sapiens) (UniProt P01133)
The assay is described as follows: LTEA_HepaRG_EGF: Life Technologies and Expression Analysis (LTEA) Assay for Epidermal growth factor (EGF) using HepaRG (AID 2283489). In short, it runs like this: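 qRT-PCR readout of EGF transcript after 48 h chemical exposure of HepaRG cells; eight concentrations from 100 uM down in half-log steps, duplicate wells, 0.5% DMSO vehicle. Bidirectional curve fitting against DMSO baseline.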

Read-out in assay [7]: Early growth response protein 1 (EGR1) transcription factor, EGR1 (gene 1958)
The assay can be described thus: LTEA_HepaRG_EGR1: Life Technologies and Expression Analysis (LTEA) Assay for Early growth response protein 1 (EGR1) transcription factor using HepaRG (AID 2283490). Summed up:
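Differentiated human HepaRG cells in serum-free induction medium were exposed in duplicate for 48 h to eight concentrations (top 100 uM, half-log steps) in 0.5% DMSO. EGR1 mRNA was quantified by qRT-PCR, normalized to ACTB, GAPDH and POLR2A, and fitted bidirectionally versus DMSO.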

Read-out in assay [8]: Ezrin (EZR), EZR (gene 7430)
The assay can be described thus: LTEA_HepaRG_EZR: Life Technologies and Expression Analysis (LTEA) Assay for Ezrin (EZR) using HepaRG (AID 2283491). Summed up:
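Gain or loss of EZR mRNA is scored relative to 0.5% DMSO in human HepaRG cultures treated 48 h with test chemicals in duplicate, eight half-log concentrations from 100 uM.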

Read-out in assay [9]: CYP3A5 (gene 1577)
The assay can be described thus: LTEA_HepaRG_CYP3A5: Life Technologies and Expression Analysis (LTEA) Assay for CYP3A5 using HepaRG (AID 2283493). Summed up:
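HepaRG plated 48 h, switched to serum-free induction medium, chemicals added 48 h (max 100 uM, half-log, 0.5% DMSO). RNA isolated; CYP3A5 by TaqMan qRT-PCR. Gain/loss vs DMSO.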

Read-out in assay [10]: Fatty Acid-Binding Protein 1 (FABP1), FABP1 (gene 2168)
The assay can be described thus: LTEA_HepaRG_FABP1: Life Technologies and Expression Analysis (LTEA) Assay for Fatty Acid-Binding Protein 1 (FABP1) using HepaRG (AID 2283494). Summed up: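 Differentiated human HepaRG cells were exposed in duplicate for 48 h in serum-free induction medium to 8-point half-log concentration series topping at 100 uM in 0.5% DMSO. FABP1 mRNA measured by TaqMan qRT-PCR, normalized to ACTB/GAPDH/POLR2A; bidirectional fit versus DMSO.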

Read-out in assay [11]: Cytochrome P450 4A22 (Homo sapiens) (UniProt Q5TCH4)
The assay can be described thus: LTEA_HepaRG_CYP4A22: Life Technologies and Expression Analysis (LTEA) Assay for Cytochrome P450 4A22 (CYP4A22) using HepaRG (AID 2283495). In short, it runs like this: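 HepaRG, 48 h post-plating -> serum-free induction medium; dosed 48 h, duplicate, 8 conc. (100 uM top, half-log), 0.5% DMSO. Readout: CYP4A22 mRNA by qRT-PCR, ACTB/GAPDH/POLR2A normalization; gain/loss fit relative to DMSO.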

Read-out in assay [12]: Cytochrome P450 7A1 (Homo sapiens) (UniProt P22680)
The assay can be described thus: LTEA_HepaRG_CYP7A1: Life Technologies and Expression Analysis (LTEA) Assay for Cytochrome P450 7A1 (CYP7A1) using HepaRG (AID 2283496). In short, it runs like this:
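HepaRG cells plated 48 h, then switched to serum-free induction medium and exposed in duplicate for 48 h to 8-point half-log series from 100 uM in 0.5% DMSO. CYP7A1 mRNA by qRT-PCR (TaqMan), normalized to ACTB/GAPDH/POLR2A; bidirectional fit versus DMSO.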

Read-out in assay [13]: Glutathione S-Transferase (GSTA2), GSTA2 (gene 2939)
The assay is described as follows: LTEA_HepaRG_GSTA2: Life Technologies and Expression Analysis (LTEA) Assay for Glutathione S-Transferase (GSTA2) using HepaRG (AID 2283497). Summed up: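 Human HepaRG cells, plated 48 h, then exposed in serum-free induction medium for 48 h to eight half-log concentrations up to 100 uM in 0.5% DMSO, duplicate. GSTA2 mRNA by qRT-PCR, normalized to ACTB/GAPDH/POLR2A; bidirectional fit versus DMSO.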

Read-out in assay [14]: Glutamate-cysteine ligase catalytic (GCLC), GCLC (gene 2729)
The assay can be described thus: LTEA_HepaRG_GCLC: Life Technologies and Expression Analysis (LTEA) Assay for Glutamate-cysteine ligase catalytic (GCLC) using HepaRG (AID 2283498). In short, it runs like this:
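Differentiated human HepaRG cells, plated 48 h then switched to serum-free induction medium, were exposed in duplicate for 48 h to 8 half-log concentrations topping at 100 uM in 0.5% DMSO. GCLC mRNA was quantified by qRT-PCR against ACTB, GAPDH and POLR2A.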

Read-out in assay [15]: growth arrest and DNA damage 45 (GADD45G), GADD45G (gene 10912)
The assay can be described thus: LTEA_HepaRG_GADD45G: Life Technologies and Expression Analysis (LTEA) Assay for growth arrest and DNA damage 45 (GADD45G) using HepaRG (AID 2283499). In short, it runs like this: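 HepaRG, 48 h exposure, top 100 uM, half-log 8-point series, 0.5% DMSO vehicle, duplicates. Readout: GADD45G transcript by qRT-PCR (Fluidigm array), housekeeping-normalised (ACTB/GAPDH/POLR2A). Bidirectional curve fit vs DMSO baseline.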

Read-out in assay [16]: Glutamate-cysteine ligase regulatory (GCLM), GCLM (gene 2730)
The assay can be described thus: LTEA_HepaRG_GCLM: Life Technologies and Expression Analysis (LTEA) Assay for Glutamate-cysteine ligase regulatory (GCLM) using HepaRG (AID 2283500). In short, it runs like this:
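Cells were plated, cultured 48 h, switched to serum-free induction medium, then dosed in duplicate for 48 h at eight half-log concentrations up to 100 uM. RNA was then profiled by qRT-PCR; gain or loss versus DMSO was fitted.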

Read-out in assay [17]: Heat shock 70 kDa protein 1 (HSPA1A), gene 3303
The assay is described as follows: LTEA_HepaRG_HSPA1A: Life Technologies and Expression Analysis (LTEA) Assay for Heat shock 70 kDa protein 1 (HSPA1A) using HepaRG (AID 2283502). Summed up:
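Readout is HSPA1A transcript level by microfluidic qRT-PCR, normalized to three housekeeping genes and analysed for gain or loss of signal relative to 0.5% DMSO. Human HepaRG cultures received test chemicals for 48 h at up to 100 uM.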

Read-out in assay [18]: Hypoxia-inducible factor 1-alpha (Homo sapiens) (UniProt Q16665)
The assay can be described thus: LTEA_HepaRG_HIF1A: Life Technologies and Expression Analysis (LTEA) Assay for Hypoxia-inducible factor 1 (HIF1A) Trancription factor using HepaRG (AID 2283503). Summed up:
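Differentiated HepaRG cells in serum-free induction medium exposed 48 h, in duplicate, to 8-point half-log series from 100 uM in 0.5% DMSO. HIF1A mRNA measured by TaqMan qRT-PCR, normalized to ACTB/GAPDH/POLR2A, fitted bidirectionally versus DMSO.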

Cytochrome P450 3A4 (Homo sapiens), sequence (P08684 whole entry, looked up): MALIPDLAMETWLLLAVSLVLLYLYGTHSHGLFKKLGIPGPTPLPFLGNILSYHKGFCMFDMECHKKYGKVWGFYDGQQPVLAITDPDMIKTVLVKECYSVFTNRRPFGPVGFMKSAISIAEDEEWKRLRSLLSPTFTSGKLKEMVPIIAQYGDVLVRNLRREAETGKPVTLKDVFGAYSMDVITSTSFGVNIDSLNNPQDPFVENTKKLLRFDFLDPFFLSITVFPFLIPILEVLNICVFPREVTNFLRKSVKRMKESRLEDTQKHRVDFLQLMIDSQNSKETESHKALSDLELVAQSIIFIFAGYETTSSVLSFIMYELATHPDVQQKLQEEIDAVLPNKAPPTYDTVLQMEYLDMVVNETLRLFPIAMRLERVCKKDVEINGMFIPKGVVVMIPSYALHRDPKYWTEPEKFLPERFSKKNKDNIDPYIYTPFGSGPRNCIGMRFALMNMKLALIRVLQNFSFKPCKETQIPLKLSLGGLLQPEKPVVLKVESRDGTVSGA
Hypoxia-inducible factor 1-alpha (Homo sapiens), sequence (Q16665 whole entry, looked up): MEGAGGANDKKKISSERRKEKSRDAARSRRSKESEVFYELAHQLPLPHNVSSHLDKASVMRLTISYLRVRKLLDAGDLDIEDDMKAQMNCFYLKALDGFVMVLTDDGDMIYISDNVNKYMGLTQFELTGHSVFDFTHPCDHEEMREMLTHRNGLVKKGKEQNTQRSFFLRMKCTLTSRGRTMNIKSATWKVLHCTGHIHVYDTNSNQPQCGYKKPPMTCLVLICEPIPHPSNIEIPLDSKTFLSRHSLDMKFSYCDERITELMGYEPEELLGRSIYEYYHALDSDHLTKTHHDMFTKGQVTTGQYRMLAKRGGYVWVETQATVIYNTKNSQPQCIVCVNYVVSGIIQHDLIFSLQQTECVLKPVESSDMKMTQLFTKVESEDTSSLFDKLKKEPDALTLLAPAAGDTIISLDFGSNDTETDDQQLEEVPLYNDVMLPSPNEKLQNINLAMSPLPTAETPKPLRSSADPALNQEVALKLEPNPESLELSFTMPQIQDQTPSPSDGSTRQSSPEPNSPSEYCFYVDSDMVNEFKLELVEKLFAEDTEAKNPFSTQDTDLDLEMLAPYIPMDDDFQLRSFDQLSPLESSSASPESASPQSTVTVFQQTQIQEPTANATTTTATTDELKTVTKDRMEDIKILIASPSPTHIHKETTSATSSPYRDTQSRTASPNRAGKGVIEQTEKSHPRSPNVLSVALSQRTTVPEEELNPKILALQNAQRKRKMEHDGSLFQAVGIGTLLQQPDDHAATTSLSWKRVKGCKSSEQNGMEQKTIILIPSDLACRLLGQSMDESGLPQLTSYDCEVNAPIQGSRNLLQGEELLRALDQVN

Usually AC50 stands for the concentration at which the activity in the assay is half-maximal. As to `COc1cc(C=O)cc2c1[C@H](COC(N)=O)[C@]1(OC(C)=O)ON2C[C@H]2[C@@H]1N2C(C)=O`, the AC50 in [1] is 24.2 µM (active); in [3], 0.5 µM (active); in [5], 15.8 µM (active); in assay [7] it was 88.8 µM (active); in assay [10], 0.701 µM (active); in assay [11], 0.0669 µM (active). For the same molecule, the AC50 in assay [12] was 0.417 µM (active); in [13], 1.06 µM (active); in assay [14] it was 0.312 µM (active); in [15], 21.8 µM (active). The result in assay [2], in [4], in [6], in assay [8], in [9] and in assay [16] was inactive. Further, the molecule was called inactive in [17].

Regarding `CN(C)C(=O)Nc1ccc(Cl)cc1`, the result in assay [1], in [3], in assay [4], in assay [5], in assay [6] and in [7] was inactive. The molecule was classed as inactive in assay [8], in assay [9], in assay [10], in [11], in [12] and in [13]. The molecule was called inactive in assay [14], in assay [15], in assay [16], in assay [17] and in assay [18]. Moreover, the AC50 in assay [2] is 50 µM (active).

Consider `[As]#[In]`, for which the molecule was classed as inactive in assay [1], in assay [3], in assay [4], in assay [5], in [6] and in [7]. The molecule was called inactive in assay [8], in assay [9], in [10], in [11], in assay [12] and in [13]. In addition, the call in [14], in assay [15], in assay [16] and in assay [17] was inactive.
